Laboratory results published in PubChem BioAssay (EPA / NIEHS).
Results filed as inconclusive are left out. Active and inactive are the calls of the source. The calls were made as follows: active = hit-call score of the fitted dose curve at least 0.9, where 1 is the maximum; inconclusive = response in the unintended direction; inactive = score below 0.9.

Tests used:
[1] = ArunA_NOG_NeuritesPerNeuron: ArunA Biomedical's Neurite Outgrowth (NOG) Assay for Neurites Per Neuron (AID 2283758)
Outline: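 Differentiated human H9-derived neurons exposed to chemicals for 48 h from seeding, then stained with Hoechst and βIII-tubulin/DyLight 488. Automated imaging counted neurites (processes >10 um) per valid neuron; loss of signal versus DMSO scored.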

[2] = ArunA_NOG_BranchPointsPerNeurite: ArunA Biomedical's Neurite Outgrowth (NOG) Assay for Branch Points Per Neurite (AID 2283759)
Outline: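 Automated image analysis traced neurites (processes >10 um) from valid cell bodies after Hoechst and βIII-tubulin staining. hNN cells from H9 embryonic stem cells, 48 h exposure. Fitted bidirectionally against DMSO.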

[3] = ACEA_AR_agonist_AUC_viability: ACEA Biosciences xCELLigence Real-Time Cell Analysis on Androgen Receptor Agonism for Viability (AID 2283775);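 as to AC50: viability read 80 hours after compound addition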
Outline: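 Read-out is area under the impedance curve at 80 h post-dose in 22Rv1 cells, with DMSO as baseline and signal loss taken as reduced viability. Compounds ran in duplicate from 100 uM final.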

[4] = ACEA_AR_antagonist_AUC_viability: ACEA Biosciences xCELLigence Real-Time Cell Analysis on Androgen Receptor Antagonism for Viability (AID 2283776);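 also: 22Rv1 human prostate cancer cells growing on impedance electrode plates; area under impedance growth curve at 80 h after dosing as viability; hits lower the growth signal relative to DMSO meaning cytotoxicity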
Outline: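 Real-time electrical impedance tracks 22Rv1 proliferation after continuous compound exposure (top 100 uM final, 1:4 steps, 8 concentrations). The 80 h area-under-curve serves as the cytotoxicity readout relative to DMSO.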

[5] = ArunA_NOG_NeuriteLength: ArunA Biomedical's Neurite Outgrowth (NOG) Assay for Neurite Length (AID 2283757)
Outline: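 Differentiated human H9-derived neurons were exposed for 48 h from seeding, then stained with Hoechst and βIII-tubulin. Automated high-content imaging gave total neurite length per valid neuron, counting processes >10 um. Loss of signal was scored versus DMSO.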

[6] = test system: zebrafish Androgen Receptor (AR), gene 100005148; assay: ATG_zfAR_XSP1: Attagene TRANS-FACTORIAL Multi-Species (XSP1) HepG2 Assay for zebrafish Androgen Receptor (AR) (AID 2283771)
Outline: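 HepG2 cells were transiently transfected with a zebrafish AR-GAL4 reporter system and partially stimulated with 3 nM 6-alpha-fluorotestosterone. Reporter mRNA was measured after 24 h dosing by RT-PCR with capillary electrophoresis, and gain-of-signal was fitted relative to DMSO.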

[7] = molecular target: zebrafish Estrogen Receptor (ESR1), esr1 (gene 259252) (UniProt P57717); assay: ATG_zfER1_XSP1: Attagene TRANS-FACTORIAL Multi-Species (XSP1) HepG2 Assay for zebrafish Estrogen Receptor (ESR1) (AID 2283772)
Outline: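 Exogenous chimeric receptor-GAL4 activity is measured in transiently transfected human HepG2 liver cells after 24 h compound exposure. Reporter transcripts are detected by RT-PCR and fluorescent capillary electrophoresis, analysed for signal gain relative to DMSO.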

[8] = test system: zebrafish Estrogen Receptor (ESR2B), gene 317733; assay: ATG_zfER2b_XSP1: Attagene TRANS-FACTORIAL Multi-Species (XSP1) HepG2 Assay for zebrafish Estrogen Receptor (ESR2B) (AID 2283773)
Outline: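 Gain-of-signal endpoint relative to DMSO: reporter transcript levels quantified by RT-PCR and capillary electrophoresis after 24 h compound exposure of HepG2 cells expressing a zebrafish ER2b-Gal4 chimera.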

[9] = test system: frog Estrogen Receptor (ESR2), gene 100174814; assay: ATG_frER2_XSP1: Attagene TRANS-FACTORIAL Multi-Species (XSP1) HepG2 Assay for frog Estrogen Receptor (ESR2) (AID 2283774)
Outline: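 Transactivation of an exogenous receptor-Gal4 fusion is tracked in transfected HepG2 cells via induced reporter transcript levels. After 24 h treatment, RT-PCR with capillary electrophoresis quantifies signal gain over DMSO.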

[10] = ACEA_ER_AUC_viability: ACEA Biosciences xCELLigence Real-Time Cell Analysis on Estrogen Receptor Agonism for Viability (AID 2283782);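 also: hit means loss of impedance signal meaning reduced cell growth or viability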
Outline: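 T-47D; phenol red-free RPMI1640 + 10% CS-FBS; 8 conc., 1:4 serial, max 100 uM final, ≤0.5% DMSO; n = 2; continuous exposure; impedance monitored to 80 h post-dose; AUC vs DMSO.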

Chain of zebrafish Estrogen Receptor (ESR1), esr1 (gene 259252) (P57717 whole entry, looked up, the tested form may be a part): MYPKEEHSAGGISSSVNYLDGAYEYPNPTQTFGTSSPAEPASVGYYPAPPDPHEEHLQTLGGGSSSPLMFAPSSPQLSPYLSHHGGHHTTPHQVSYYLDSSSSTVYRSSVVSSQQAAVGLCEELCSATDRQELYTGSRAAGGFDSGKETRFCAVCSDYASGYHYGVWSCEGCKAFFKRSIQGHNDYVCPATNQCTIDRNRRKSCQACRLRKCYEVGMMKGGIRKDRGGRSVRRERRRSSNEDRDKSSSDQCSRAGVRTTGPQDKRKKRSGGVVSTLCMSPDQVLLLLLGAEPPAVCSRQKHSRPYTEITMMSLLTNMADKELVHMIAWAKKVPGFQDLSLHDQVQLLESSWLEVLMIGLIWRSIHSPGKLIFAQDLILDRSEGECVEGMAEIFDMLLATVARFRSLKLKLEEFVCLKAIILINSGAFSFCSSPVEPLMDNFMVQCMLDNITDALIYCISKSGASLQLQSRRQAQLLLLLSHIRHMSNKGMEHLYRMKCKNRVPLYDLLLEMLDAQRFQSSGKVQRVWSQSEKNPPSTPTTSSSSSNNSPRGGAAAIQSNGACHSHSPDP

## OC[C@@H](O)[C@@H](O)[C@H](O)[C@H](O)CO
[1]
  outcome: inactive
[2]
  AC50: 9.92 µM (active)

## c1cc(-c2ccncc2)ccn1
[3]
  outcome: inactive

## CC(=O)Oc1ccccc1C(=O)O
[3]
  outcome: inactive
[4]
  outcome: inactive

## NCC1(Cc2noc(=O)[nH]2)CCCCC1
[3]
  outcome: inactive

## NS(=O)(=O)c1cc2c(cc1Cl)NCNS2(=O)=O
[3]
  outcome: inactive

## Cc1cccc([N+](=O)[O-])c1C
[3]
  outcome: inactive

## CCCCc1ccc2c(n1)[C@@H](c1ccc(OC)cc1C[C@H](C)C(=O)O)[C@H](C(=O)O)[C@H]2c1ccc2c(c1)OCO2
[2]
  outcome: inactive
[3]
  outcome: inactive
[4]
  AC50: 19.9 µM (active)

## Cc1ccc(N(C)C)cc1
[3]
  outcome: inactive

## Cc1cccc(Nc2cc(Cl)nc(SCC(=O)O)n2)c1C
[3]
  outcome: inactive
[4]
  outcome: inactive

## CN1CCCC1=O
[3]
  outcome: inactive

## O=C(OCCCCCOC(=O)c1ccccc1)c1ccccc1
[3]
  AC50: 90.1 µM (active)

## NCCO
[3]
  outcome: inactive
[4]
  outcome: inactive

## CC(=O)C(C)=CC1C(C)=CCCC1(C)C (stereo unspecified)
[3]
  outcome: inactive
[4]
  AC50: 9.92 µM (active)

## CCc1c(C(=O)NN2CCCCC2)nn(-c2ccc(Cl)cc2Cl)c1-c1ccc(Br)cc1
[3]
  AC50: 12.7 µM (active)

## O=c1[nH]cc(F)c(=O)[nH]1
[3]
  AC50: 2.42 µM (active)

## COC(=O)c1ccc(O)cc1
[5]
  AC50: 18.1 µM (active)
[1]
  AC50: 17.4 µM (active)
[2]
  AC50: 14.8 µM (active)
[3]
  outcome: inactive

## Nc1ccc(S(=O)(=O)c2ccc(N)cc2)cc1
[3]
  outcome: inactive

## NC(=O)Cn1c(=O)cc(CCN2CCN(c3nccc4sccc34)CC2)c2ccc(F)cc21
[3]
  outcome: inactive

## CC=Cc1ccc(O)c(OC)c1
[3]
  AC50: 50 µM (active)

## C=CCc1ccc(O)c(OC)c1
[3]
  outcome: inactive

## CC(C)(C)c1cc(O)c(C(C)(C)C)cc1O
[6]
  outcome: inactive
[7]
  outcome: inactive
[8]
  AC50: 186 µM (active)
[9]
  outcome: inactive
[3]
  AC50: 66.3 µM (active)

## CCCCCCCCCCCCCO
[3]
  outcome: inactive

## O=c1c(O)c(-c2ccc(O)c(O)c2)oc2cc(O)cc(O)c12
[5]
  AC50: 9.45 µM (active)
[1]
  AC50: 7.94 µM (active)
[2]
  AC50: 8.06 µM (active)
[3]
  AC50: 17.8 µM (active)

## CC(CO)OC(C)CO (stereo unspecified) (tested in a mixture with another compound)
[3]
  outcome: inactive

## CCCc1cc(=O)[nH]c(=S)[nH]1
[5]
  outcome: inactive
[1]
  outcome: inactive
[2]
  outcome: inactive
[4]
  outcome: inactive

## Cc1ccc(C)c(C)c1
[3]
  outcome: inactive
[4]
  outcome: inactive

## CC(C)c1ccc(C(=O)N=C(N)N)cc1S(C)(=O)=O
[3]
  outcome: inactive

## Oc1ccc2ccccc2c1N=Nc1ccccc1
[2]
  outcome: inactive

## CCCCC(CC)COC(=O)CC(C(=O)OCC(CC)CCCC)S(=O)(=O)O (stereo unspecified)
[5]
  outcome: inactive
[1]
  outcome: inactive
[3]
  AC50: 88.4 µM (active)
[4]
  AC50: 85.2 µM (active)
[10]
  AC50: 67.3 µM (active)

## CCCCCCCC=O
[3]
  outcome: inactive

## COCCOC[C@H](CC1(C(=O)NC2CCC(C(=O)O)CC2)CCCC1)C(=O)Oc1ccc2c(c1)CCC2 (stereo partly specified)
[3]
  outcome: inactive
[4]
  AC50: 16.5 µM (active)

## CC1(C)NC(=O)NC1=O
[3]
  outcome: inactive

## CCCCCCCCCCC
[3]
  outcome: inactive

## Cc1nc(C)nc(N2C[C@@H](C)N(c3ccnc([C@@H](C)O)n3)[C@@H](C)C2)n1
[3]
  outcome: inactive

## Cc1ccc2ncccc2c1
[3]
  outcome: inactive
[4]
  outcome: inactive

## CCCCCCCCCCCC(=O)OC
[3]
  outcome: inactive
[4]
  outcome: inactive

## O=C(O)CCCCC(=O)O
[3]
  AC50: 9.92 µM (active)
[4]
  AC50: 3.82 µM (active)
